Test results from the supplement of paper PMC12067093, “Discovery and optimisation of a covalent ligand for TRIM25 and its application to targeted protein ubiquitination” (Chemical Science, 2025).
Of roughly 21,000 targets only a part is listed; those with the largest changes were picked by preference.

compound: Cc1cc(ccc1-c1ccccc1)C(=O)N1CCCN(CC1)C(=O)CCl [compound 10]; experiment: probe-labelled cysteine peptide fold change vs DMSO (competition) (log2 fold change); higher = less target engagement (more negative = stronger competition); conditions: 10 µM; THP-1; incubation time: 4 h
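Also: competitive profiling in live THP-1 cells: cysteine peptides tagged with an iodoacetamide desthiobiotin (IA-DTB) probe, intensity after compound treatment relative to DMSO-treated cells.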

Sequence of UniProt Q9Y6I4 (Q9Y6I4 whole entry, looked up): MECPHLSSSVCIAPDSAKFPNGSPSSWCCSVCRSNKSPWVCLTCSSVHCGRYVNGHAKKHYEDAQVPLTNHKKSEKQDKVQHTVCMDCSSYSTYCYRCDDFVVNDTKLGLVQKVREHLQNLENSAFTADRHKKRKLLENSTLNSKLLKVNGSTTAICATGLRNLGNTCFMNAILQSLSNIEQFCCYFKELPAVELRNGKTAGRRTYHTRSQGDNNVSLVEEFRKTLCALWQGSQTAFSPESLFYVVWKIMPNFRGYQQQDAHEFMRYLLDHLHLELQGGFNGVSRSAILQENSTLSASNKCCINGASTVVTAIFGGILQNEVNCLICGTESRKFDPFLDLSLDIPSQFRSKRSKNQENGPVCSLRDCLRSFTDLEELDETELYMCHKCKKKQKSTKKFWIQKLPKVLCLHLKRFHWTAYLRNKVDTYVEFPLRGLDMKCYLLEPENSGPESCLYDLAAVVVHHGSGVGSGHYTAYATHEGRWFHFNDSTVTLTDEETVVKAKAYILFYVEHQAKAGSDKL
Sequence of UniProt Q9BRZ2 (Q9BRZ2 whole entry, looked up): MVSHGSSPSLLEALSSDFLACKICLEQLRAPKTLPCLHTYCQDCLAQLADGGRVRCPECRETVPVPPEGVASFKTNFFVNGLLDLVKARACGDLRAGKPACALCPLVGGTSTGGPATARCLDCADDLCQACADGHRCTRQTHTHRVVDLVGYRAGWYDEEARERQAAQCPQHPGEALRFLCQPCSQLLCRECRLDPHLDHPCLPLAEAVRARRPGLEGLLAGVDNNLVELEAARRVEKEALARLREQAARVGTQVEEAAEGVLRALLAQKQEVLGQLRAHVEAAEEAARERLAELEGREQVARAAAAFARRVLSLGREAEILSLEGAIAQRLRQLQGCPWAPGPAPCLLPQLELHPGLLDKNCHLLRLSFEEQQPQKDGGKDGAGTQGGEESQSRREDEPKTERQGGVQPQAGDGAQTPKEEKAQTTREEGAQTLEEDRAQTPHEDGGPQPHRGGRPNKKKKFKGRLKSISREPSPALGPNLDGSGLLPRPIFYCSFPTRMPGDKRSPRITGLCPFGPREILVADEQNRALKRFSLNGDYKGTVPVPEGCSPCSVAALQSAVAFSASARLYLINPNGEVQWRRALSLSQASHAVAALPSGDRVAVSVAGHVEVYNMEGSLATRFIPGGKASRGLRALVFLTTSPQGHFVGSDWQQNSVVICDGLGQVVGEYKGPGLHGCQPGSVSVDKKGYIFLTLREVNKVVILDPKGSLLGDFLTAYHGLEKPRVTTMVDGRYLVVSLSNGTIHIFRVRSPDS
Sequence of UniProt P31930 (P31930 whole entry, looked up): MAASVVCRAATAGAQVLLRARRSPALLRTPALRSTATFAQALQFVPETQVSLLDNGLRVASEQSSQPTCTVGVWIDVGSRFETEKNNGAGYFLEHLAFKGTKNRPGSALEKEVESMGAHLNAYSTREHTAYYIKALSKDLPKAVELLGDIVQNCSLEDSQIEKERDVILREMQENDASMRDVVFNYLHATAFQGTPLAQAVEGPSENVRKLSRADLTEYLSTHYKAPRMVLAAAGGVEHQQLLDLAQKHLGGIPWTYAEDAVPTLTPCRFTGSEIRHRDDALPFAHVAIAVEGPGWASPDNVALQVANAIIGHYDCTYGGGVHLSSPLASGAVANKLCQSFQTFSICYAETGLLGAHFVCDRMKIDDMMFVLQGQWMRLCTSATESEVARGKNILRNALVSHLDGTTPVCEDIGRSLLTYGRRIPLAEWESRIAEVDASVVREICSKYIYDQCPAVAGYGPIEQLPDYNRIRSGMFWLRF
Sequence of UniProt A5PLN9 (A5PLN9 whole entry, looked up): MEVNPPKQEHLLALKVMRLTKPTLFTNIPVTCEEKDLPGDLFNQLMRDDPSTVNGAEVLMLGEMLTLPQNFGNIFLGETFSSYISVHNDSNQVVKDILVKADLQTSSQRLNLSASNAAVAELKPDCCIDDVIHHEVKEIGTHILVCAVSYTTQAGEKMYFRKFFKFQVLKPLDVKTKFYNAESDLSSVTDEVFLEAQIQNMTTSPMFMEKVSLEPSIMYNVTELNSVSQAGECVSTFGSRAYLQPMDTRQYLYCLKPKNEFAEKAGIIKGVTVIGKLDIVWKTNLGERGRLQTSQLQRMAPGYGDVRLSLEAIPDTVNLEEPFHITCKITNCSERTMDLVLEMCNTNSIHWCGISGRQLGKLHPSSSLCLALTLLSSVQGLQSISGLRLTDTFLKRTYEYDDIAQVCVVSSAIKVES
Sequence of UniProt O94759 (O94759 whole entry, looked up): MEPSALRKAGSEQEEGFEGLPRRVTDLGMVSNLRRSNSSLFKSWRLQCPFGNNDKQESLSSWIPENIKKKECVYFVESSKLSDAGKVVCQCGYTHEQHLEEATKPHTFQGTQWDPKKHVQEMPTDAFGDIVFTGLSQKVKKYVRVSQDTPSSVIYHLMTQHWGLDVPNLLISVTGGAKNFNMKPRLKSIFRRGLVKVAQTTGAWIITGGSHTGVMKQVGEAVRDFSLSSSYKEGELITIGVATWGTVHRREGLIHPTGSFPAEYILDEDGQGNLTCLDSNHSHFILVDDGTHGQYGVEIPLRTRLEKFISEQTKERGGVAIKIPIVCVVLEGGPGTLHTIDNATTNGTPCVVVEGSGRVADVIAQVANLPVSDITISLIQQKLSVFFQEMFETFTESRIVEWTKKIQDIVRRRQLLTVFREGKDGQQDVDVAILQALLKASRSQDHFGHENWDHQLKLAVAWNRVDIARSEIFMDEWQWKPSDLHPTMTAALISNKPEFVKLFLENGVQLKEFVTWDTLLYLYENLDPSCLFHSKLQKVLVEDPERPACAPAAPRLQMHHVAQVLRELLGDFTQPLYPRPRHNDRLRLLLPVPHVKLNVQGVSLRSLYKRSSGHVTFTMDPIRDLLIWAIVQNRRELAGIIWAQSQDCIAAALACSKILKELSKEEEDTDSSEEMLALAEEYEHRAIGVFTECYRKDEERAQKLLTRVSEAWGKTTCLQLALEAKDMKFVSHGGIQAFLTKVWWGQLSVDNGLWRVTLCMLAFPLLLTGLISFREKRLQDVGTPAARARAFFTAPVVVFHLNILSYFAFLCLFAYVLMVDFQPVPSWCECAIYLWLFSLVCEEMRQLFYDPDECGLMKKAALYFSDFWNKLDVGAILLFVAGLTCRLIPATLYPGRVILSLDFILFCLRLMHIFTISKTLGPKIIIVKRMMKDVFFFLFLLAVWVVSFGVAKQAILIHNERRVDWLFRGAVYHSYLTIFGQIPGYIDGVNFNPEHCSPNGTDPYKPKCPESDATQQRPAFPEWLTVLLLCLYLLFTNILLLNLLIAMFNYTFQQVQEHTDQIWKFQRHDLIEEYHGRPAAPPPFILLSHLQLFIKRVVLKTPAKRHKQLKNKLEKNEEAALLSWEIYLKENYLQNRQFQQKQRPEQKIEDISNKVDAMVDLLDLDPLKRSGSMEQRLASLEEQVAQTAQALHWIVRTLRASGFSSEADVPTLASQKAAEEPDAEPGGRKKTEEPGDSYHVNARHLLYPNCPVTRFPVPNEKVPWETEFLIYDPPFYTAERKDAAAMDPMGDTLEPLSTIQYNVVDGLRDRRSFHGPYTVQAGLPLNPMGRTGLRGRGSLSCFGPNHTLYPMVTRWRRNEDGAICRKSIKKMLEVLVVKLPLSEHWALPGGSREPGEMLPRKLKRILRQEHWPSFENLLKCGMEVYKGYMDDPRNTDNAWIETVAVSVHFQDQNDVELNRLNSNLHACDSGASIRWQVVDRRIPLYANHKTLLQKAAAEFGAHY
Sequence of UniProt Q86UV5 (Q86UV5 whole entry, looked up): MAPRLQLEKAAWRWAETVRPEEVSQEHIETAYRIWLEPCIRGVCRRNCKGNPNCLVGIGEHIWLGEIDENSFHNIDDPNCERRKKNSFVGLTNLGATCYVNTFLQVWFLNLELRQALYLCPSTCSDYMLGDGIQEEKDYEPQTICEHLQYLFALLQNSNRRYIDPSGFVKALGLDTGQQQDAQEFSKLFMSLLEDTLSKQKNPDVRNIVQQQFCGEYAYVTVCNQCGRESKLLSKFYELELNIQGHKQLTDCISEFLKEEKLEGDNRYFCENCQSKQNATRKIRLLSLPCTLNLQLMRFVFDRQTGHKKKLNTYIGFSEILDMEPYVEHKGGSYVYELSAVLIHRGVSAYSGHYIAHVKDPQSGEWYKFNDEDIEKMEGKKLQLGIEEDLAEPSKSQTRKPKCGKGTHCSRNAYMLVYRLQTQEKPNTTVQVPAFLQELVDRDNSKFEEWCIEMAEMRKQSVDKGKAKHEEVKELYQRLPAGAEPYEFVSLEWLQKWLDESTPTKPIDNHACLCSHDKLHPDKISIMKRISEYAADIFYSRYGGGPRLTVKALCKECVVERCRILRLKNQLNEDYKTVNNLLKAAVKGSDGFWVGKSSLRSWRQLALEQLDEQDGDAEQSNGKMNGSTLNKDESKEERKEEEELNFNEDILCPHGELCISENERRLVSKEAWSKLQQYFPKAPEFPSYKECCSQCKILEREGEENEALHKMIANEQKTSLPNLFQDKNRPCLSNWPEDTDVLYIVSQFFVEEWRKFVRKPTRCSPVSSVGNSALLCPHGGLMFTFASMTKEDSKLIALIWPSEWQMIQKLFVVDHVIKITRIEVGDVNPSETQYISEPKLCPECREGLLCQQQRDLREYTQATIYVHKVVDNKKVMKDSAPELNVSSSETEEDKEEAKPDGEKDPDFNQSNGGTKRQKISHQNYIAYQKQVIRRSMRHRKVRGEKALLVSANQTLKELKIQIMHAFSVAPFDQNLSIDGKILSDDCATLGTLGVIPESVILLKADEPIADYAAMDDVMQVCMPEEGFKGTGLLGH
Sequence of UniProt Q15631 (Q15631 whole entry): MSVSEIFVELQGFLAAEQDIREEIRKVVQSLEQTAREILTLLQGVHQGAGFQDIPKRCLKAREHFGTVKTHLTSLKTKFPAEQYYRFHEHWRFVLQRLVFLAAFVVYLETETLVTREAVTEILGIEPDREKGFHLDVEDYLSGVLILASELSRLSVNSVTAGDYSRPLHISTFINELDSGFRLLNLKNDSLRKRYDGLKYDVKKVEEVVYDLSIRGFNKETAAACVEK

Target	probe-labelled cysteine peptide fold change
TUBG1_P23258_138_IHEDIFDIIDREADGSDSLEGFVLCHSIAGGTGSGLGSYLLER<|>TUBG2_Q9NRH3_138_IHEDIFDIIDREADGSDSLEGFVLCHSIAGGTGSGLGSYLLER (UniProt Q9NRH3+P23258)	0.194
TRPM2_O94759_72_ECVYFVESSK (UniProt O94759)	-0.0415
TRA2B_P62995_119_ANPDPNCCLGVFGLSLYTTER (UniProt P62995)	0.163
TSN_Q15631_225_ETAAACVEK (UniProt Q15631)	-0.291
USP22_Q9UPT9_171_KITSNCTIGLR (UniProt Q9UPT9)	-0.315
TRIM25_Q14258_119_TCLVCMASFCQEHLQPHFDSPAFQDHPLQPPVR (UniProt Q14258)	0.371
TUBA3C_P0DPH7_4+20+25_MRECISIHVGQAGVQIGNACWELYCLEHGIQPDGQMPSDK<|>TUBA3D_P68363_4+20+25_MRECISIHVGQAGVQIGNACWELYCLEHGIQPDGQMPSDK<|>TUBA1B_Q6PEY2_4+20+25_MRECISIHVGQAGVQIGNACWELYCLEHGIQPDGQMPSDK<|>TUBA3E_Q9BQE3_4+20+25_MRECISIHVGQAGVQIGNACWELYCLEHGIQPDGQMPSDK (UniProt Q9BQE3+Q6PEY2+P68363+P0DPH7)	0.318
USP3_Q9Y6I4_98_CDDFVVNDTK (UniProt Q9Y6I4)	-0.0308
VCPIP1_Q96JH7_207+219_SQECLIPVHVDGDGHCLVHAVSR (UniProt Q96JH7)	-1.2
TRNAU1AP_Q9NX07_157_ALTECQGAVGLGSKPVR (UniProt Q9NX07)	-0.212
UCHL3_P15374_95_QTISNACGTIGLIHAIANNK (UniProt P15374)	-0.157
UBL7_Q96S82_66_LQESVPDPELIDLIYCGR (UniProt Q96S82)	-0.109
USP40_Q9NVE5_50_NQGGTCYLNSLLQTLHFTPEFR (UniProt Q9NVE5)	-0.592
TRMT11_Q7Z4G4_161_KPQHVFSVLEDYGLDPNCIPENPHNIYFGR (UniProt Q7Z4G4)	-0.0115
VARS2_Q5ST30_549_QLWWGHQIPAYLVVEDHAQGEEDCWVVGR (UniProt Q5ST30)	0.149
UNC45A_Q9H3U1_503_ALVGLCK (UniProt Q9H3U1)	0.0377
TRIM56_Q9BRZ2_41_TLPCLHTYCQDCLAQLADGGR (UniProt Q9BRZ2)	0.238
UBN1_Q9NPG3_765_ELSCQAPLNK (UniProt Q9NPG3)	-0.169
UBE2L6_O14933_86+98_IYHPNVDENGQICLPIISSENWKPCTK (UniProt O14933)	-0.606
USP19_O94966_656+659_LVCPVCAK (UniProt O94966)	-0.159

Target	probe-labelled cysteine peptide fold change
UQCRC1_P31930_154_AVELLGDIVQNCSLEDSQIEK (UniProt P31930)	0.114
UBA6_A0AVT1_156_YQCVVLTEMK	0.126
VCPIP1_Q96JH7_517_NYSFPLNNLVCSYDSVK (UniProt Q96JH7)	0.0884
TRIM24_O15164_127+134_CPVCSQECAER (UniProt O15164)	0.118
TUBAL3_A6NHL2_322+323_YMACCLLYR<|>TUBA1B_P68366_315+316_YMACCLLYR<|>TUBA4A_Q9BQE3_315+316_YMACCLLYR (UniProt P68366+Q9BQE3+A6NHL2)	-0.349
UTP20_O75691_242_NMFHSCTGQAVK (UniProt O75691)	-0.122
USP34_Q70CQ2_3118_SNIRPPRPELNMCLLPTMVETSK (UniProt Q70CQ2)	0.146
USP48_Q86UV5_512+514_WLDESTPTKPIDNHACLCSHDK (UniProt Q86UV5)	-0.0825
TRRAP_Q9Y4A5_3535_IYPYLVMNDACLTESR (UniProt Q9Y4A5)	-0.136
UGGT1_Q9NYU2_880_MDFILSHAVYCR (UniProt Q9NYU2)	0.117
UBR7_Q8N806_155_RPYPDPEDEIPDEMIQCVVCEDWFHGR (UniProt Q8N806)	0.0312
UBR7_Q8N806_46_CSYSQGSVKR (UniProt Q8N806)	-0.118
U2SURP_O15042_918_EKDECTPTRK (UniProt O15042)	-0.0489
USP40_Q9NVE5_1054_RIEICLEPLQK (UniProt Q9NVE5)	0.0209
USP34_Q70CQ2_1330_KGEGVQLPASCLPPPQK (UniProt Q70CQ2)	-0.079
TRAPPC13_A5PLN9_327_LSLEAIPDTVNLEEPFHITCK (UniProt A5PLN9)	0.0844
VPS13C_Q709C8_2289_GIEHSLIEENCGVVVESIQVTLECGLGHR (UniProt Q709C8)	-0.105
UBE2O_Q9C0C9_375_NCAQGEGSMAK (UniProt Q9C0C9)	-0.0634
TXN2_Q99757_93_VVNSETPVVVDFHAQWCGPCK (UniProt Q99757)	-1.34

same assay, conditions: 50 µM; THP-1; incubation time: 4 h

Target	probe-labelled cysteine peptide fold change
TUBG1_P23258_138_IHEDIFDIIDREADGSDSLEGFVLCHSIAGGTGSGLGSYLLER<|>TUBG2_Q9NRH3_138_IHEDIFDIIDREADGSDSLEGFVLCHSIAGGTGSGLGSYLLER (UniProt Q9NRH3+P23258)	-0.0593
TRPM2_O94759_72_ECVYFVESSK (UniProt O94759)	-0.249
TRA2B_P62995_119_ANPDPNCCLGVFGLSLYTTER (UniProt P62995)	0.111
TSN_Q15631_225_ETAAACVEK (UniProt Q15631)	-0.282
USP22_Q9UPT9_171_KITSNCTIGLR (UniProt Q9UPT9)	-0.757
TRIM25_Q14258_119_TCLVCMASFCQEHLQPHFDSPAFQDHPLQPPVR (UniProt Q14258)	0.313
TUBA3C_P0DPH7_4+20+25_MRECISIHVGQAGVQIGNACWELYCLEHGIQPDGQMPSDK<|>TUBA3D_P68363_4+20+25_MRECISIHVGQAGVQIGNACWELYCLEHGIQPDGQMPSDK<|>TUBA1B_Q6PEY2_4+20+25_MRECISIHVGQAGVQIGNACWELYCLEHGIQPDGQMPSDK<|>TUBA3E_Q9BQE3_4+20+25_MRECISIHVGQAGVQIGNACWELYCLEHGIQPDGQMPSDK (UniProt Q9BQE3+Q6PEY2+P68363+P0DPH7)	0.131
USP3_Q9Y6I4_98_CDDFVVNDTK (UniProt Q9Y6I4)	-0.0909
VCPIP1_Q96JH7_207+219_SQECLIPVHVDGDGHCLVHAVSR (UniProt Q96JH7)	-1.48
TRNAU1AP_Q9NX07_157_ALTECQGAVGLGSKPVR (UniProt Q9NX07)	-0.171
UCHL3_P15374_95_QTISNACGTIGLIHAIANNK (UniProt P15374)	-1.45
UBL7_Q96S82_66_LQESVPDPELIDLIYCGR (UniProt Q96S82)	-0.328
USP40_Q9NVE5_50_NQGGTCYLNSLLQTLHFTPEFR (UniProt Q9NVE5)	-1.83
TRMT11_Q7Z4G4_161_KPQHVFSVLEDYGLDPNCIPENPHNIYFGR (UniProt Q7Z4G4)	-0.0241
VARS2_Q5ST30_549_QLWWGHQIPAYLVVEDHAQGEEDCWVVGR (UniProt Q5ST30)	0.141
UNC45A_Q9H3U1_503_ALVGLCK (UniProt Q9H3U1)	-0.217
TRIM56_Q9BRZ2_41_TLPCLHTYCQDCLAQLADGGR (UniProt Q9BRZ2)	0.113
UBN1_Q9NPG3_765_ELSCQAPLNK (UniProt Q9NPG3)	-0.168
UBE2L6_O14933_86+98_IYHPNVDENGQICLPIISSENWKPCTK (UniProt O14933)	-1.39
USP19_O94966_656+659_LVCPVCAK (UniProt O94966)	-1.2

Target	probe-labelled cysteine peptide fold change
UQCRC1_P31930_154_AVELLGDIVQNCSLEDSQIEK (UniProt P31930)	0.272
UBA6_A0AVT1_156_YQCVVLTEMK	0.104
VCPIP1_Q96JH7_517_NYSFPLNNLVCSYDSVK (UniProt Q96JH7)	0.1
TRIM24_O15164_127+134_CPVCSQECAER (UniProt O15164)	-0.0216
TUBAL3_A6NHL2_322+323_YMACCLLYR<|>TUBA1B_P68366_315+316_YMACCLLYR<|>TUBA4A_Q9BQE3_315+316_YMACCLLYR (UniProt P68366+Q9BQE3+A6NHL2)	-0.661
UTP20_O75691_242_NMFHSCTGQAVK (UniProt O75691)	0.227
USP34_Q70CQ2_3118_SNIRPPRPELNMCLLPTMVETSK (UniProt Q70CQ2)	-0.174
USP48_Q86UV5_512+514_WLDESTPTKPIDNHACLCSHDK (UniProt Q86UV5)	-1.16
TRRAP_Q9Y4A5_3535_IYPYLVMNDACLTESR (UniProt Q9Y4A5)	-0.0829
UGGT1_Q9NYU2_880_MDFILSHAVYCR (UniProt Q9NYU2)	0.39
UBR7_Q8N806_155_RPYPDPEDEIPDEMIQCVVCEDWFHGR (UniProt Q8N806)	0.0116
UBR7_Q8N806_46_CSYSQGSVKR (UniProt Q8N806)	-0.607
U2SURP_O15042_918_EKDECTPTRK (UniProt O15042)	0.231
USP40_Q9NVE5_1054_RIEICLEPLQK (UniProt Q9NVE5)	-0.0411
USP34_Q70CQ2_1330_KGEGVQLPASCLPPPQK (UniProt Q70CQ2)	-0.0424
TRAPPC13_A5PLN9_327_LSLEAIPDTVNLEEPFHITCK (UniProt A5PLN9)	0.00702
VPS13C_Q709C8_2289_GIEHSLIEENCGVVVESIQVTLECGLGHR (UniProt Q709C8)	-0.0661
UBE2O_Q9C0C9_375_NCAQGEGSMAK (UniProt Q9C0C9)	-0.156
TXN2_Q99757_93_VVNSETPVVVDFHAQWCGPCK (UniProt Q99757)	-1.7
